According to PubChem BioAssay (Tox21):
“And” between values parts separate entries of the source, which are not always exact repeats. Equal entries are not always repeated. Records with an inconclusive call do not appear. A call without a number means that no potency is given here. The source holds several records for some structures; these can differ, active in one and inactive in another. The source made the active and inactive calls. Unless noted, calls come from the whole dose curve; as a rule, active = well fitted curve in the direction sought with a large enough effect in the repeat runs; inconclusive = weak or mixed curves; inactive = no such curve, though single readings can be large; an effect the other way counts as inactive or inconclusive.

Legend:
[1] = molecular target: Thyrotropin receptor (Homo sapiens) (UniProt P16473); assay: qHTS assay to identify small molecule antagonists of the thyroid stimulating hormone receptor (TSHR) signaling pathway (AID 1259385; calls by dose curve; note: nearly all actives have a fitted effect of over 20% in size)
Sequence of Thyrotropin receptor (Homo sapiens) (P16473 whole entry, looked up): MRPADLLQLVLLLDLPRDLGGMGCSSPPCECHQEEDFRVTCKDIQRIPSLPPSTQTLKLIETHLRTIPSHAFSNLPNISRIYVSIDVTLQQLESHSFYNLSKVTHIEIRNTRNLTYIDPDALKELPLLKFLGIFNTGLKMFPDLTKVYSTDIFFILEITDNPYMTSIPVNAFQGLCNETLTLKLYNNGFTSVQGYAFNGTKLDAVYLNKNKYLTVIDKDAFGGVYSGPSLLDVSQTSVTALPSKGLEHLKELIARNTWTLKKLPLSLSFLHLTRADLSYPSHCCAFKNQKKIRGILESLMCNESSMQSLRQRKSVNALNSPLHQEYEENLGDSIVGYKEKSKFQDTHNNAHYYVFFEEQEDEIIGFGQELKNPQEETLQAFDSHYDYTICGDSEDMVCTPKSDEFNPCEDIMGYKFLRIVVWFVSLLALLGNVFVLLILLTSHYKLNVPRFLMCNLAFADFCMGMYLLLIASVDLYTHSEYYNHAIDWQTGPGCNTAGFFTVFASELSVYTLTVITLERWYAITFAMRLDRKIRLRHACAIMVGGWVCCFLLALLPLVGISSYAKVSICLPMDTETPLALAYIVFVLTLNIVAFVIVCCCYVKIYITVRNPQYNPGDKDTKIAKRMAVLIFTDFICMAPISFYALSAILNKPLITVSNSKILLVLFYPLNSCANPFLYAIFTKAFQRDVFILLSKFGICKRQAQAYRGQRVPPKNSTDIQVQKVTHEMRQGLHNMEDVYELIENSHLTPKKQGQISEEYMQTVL
In short: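 TSHR-HEK293 cells (800/well) plated 18 h, then compounds with Ro20-1724 and TSH at 1.5 ng/mL final, 30 min at room temperature. cAMP quantified by HTRF (cAMP-d2/anti-cAMP-cryptate, 1 h); 15 concentrations in triplicate.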

[2] = qHTS assay to identify small molecule agonists of the estrogen receptor alpha (ER-alpha) signaling pathway in the presence of an antagonist - cell viability counter screen (AID 1259386);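 note: series mostly up to about 92 µM; cells exposed to compounds for 22 h at 37 °C before the viability read; nearly all actives have a fitted effect of over 30% in size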
In short: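 Using estrogen-depleted VM7Luc4E2 cells, the 15-concentration compound series was applied together with 10.0nM ICI-182,780 and incubated 22hr at 37C/5% CO2. Cell viability was then scored by CellTiter-Fluor.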

[3] = molecular target: Progesterone receptor (Homo sapiens) (UniProt P06401); assay: qHTS assay to identify small molecule agonists of the progesterone receptor (PR) signaling pathway (AID 1346784; calls by dose curve; note: nearly all actives have a fitted effect of over 30% in size)
Sequence of Progesterone receptor (Homo sapiens) (P06401 whole entry, looked up): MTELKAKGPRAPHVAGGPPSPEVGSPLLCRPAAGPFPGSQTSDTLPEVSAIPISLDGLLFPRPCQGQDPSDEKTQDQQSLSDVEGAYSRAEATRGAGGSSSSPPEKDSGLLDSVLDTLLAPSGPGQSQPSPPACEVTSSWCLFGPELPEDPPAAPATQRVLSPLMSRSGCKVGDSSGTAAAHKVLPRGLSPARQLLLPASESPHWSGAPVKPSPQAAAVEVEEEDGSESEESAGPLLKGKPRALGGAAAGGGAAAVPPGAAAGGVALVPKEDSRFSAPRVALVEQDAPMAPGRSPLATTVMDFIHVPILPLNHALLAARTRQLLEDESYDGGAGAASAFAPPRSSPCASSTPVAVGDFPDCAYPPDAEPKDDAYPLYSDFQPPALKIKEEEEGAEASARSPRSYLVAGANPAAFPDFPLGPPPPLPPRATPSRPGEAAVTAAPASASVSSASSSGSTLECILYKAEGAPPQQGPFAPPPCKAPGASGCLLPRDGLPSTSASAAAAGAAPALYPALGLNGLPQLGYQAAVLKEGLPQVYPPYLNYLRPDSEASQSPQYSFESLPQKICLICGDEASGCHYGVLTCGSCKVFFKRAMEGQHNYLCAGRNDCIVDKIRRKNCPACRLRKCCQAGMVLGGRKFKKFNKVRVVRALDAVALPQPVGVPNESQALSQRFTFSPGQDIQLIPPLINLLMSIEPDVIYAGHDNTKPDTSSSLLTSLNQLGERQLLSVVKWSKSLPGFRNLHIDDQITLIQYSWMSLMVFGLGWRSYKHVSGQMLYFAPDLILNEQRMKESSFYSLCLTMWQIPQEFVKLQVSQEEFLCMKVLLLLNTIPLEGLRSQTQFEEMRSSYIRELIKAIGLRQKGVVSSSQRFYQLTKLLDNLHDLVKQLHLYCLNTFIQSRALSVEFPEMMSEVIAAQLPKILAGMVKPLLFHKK
In short: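 Using charcoal-stripped serum (2%) to limit endogenous steroids, PR-UAS-bla HEK 293T cells received compounds for 16 hr at 37C after 6 hr plating; beta-lactamase FRET fluorescence was recorded following 2 hr substrate loading at room temperature.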

[4] = molecular target: Progesterone receptor (Homo sapiens) (UniProt P06401); assay: qHTS assay to identify small molecule antagonists of the progesterone receptor (PR) signaling pathway (AID 1346795; active = well fitted inhibition curve with a large enough effect in the signal ratio in the repeat runs, not every such curve was filed as active; the % refers to the signal ratio)
In short: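 Inhibition of R5020-induced (1 nM final) beta-lactamase reporter signal in PR-UAS-bla HEK293T cells was scored by FRET fluorescence after overnight (16 hr) compound treatment.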

[5] = qHTS assay to identify small molecule antagonists of the progesterone receptor (PR) signaling pathway - cell viability counter screen (AID 1346798); note: series mostly up to about 92 µM; nearly all actives have a fitted effect of over 50% in size
In short: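 ATP content as viability readout: CellTiter-Glo luminescence, 30 min room temperature, in PR-UAS-bla HEK293T cells after 16 hr compound/R5020 treatment at 37C and 5% CO2.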

[6] = qHTS assay to identify small molecule agonists of the progesterone receptor (PR) signaling pathway - cell viability counter screen (AID 1346799; calls by dose curve; note: nearly all actives have a fitted effect of over 45% in size; note: potency is the fitted concentration of half-maximal effect)
In short: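 Cytotoxicity in PR-bla HEK293T cells: 16 h compound, 37C; CellTiter-Glo added post-FRET read; luminescence after 30 min RT.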

[7] = qHTS assay to identify small molecule antagonists of the TGF-beta/Smad signaling pathway - cell viability counter screen (AID 1346824); note: nearly all actives have a fitted effect of over 50% in size
In short: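 SBE-bla HEK 293T cells, incubated overnight, then compound plus 0.25 ng/mL TGF-beta1 (stock added) for 5 hr at 37 C. Viability was read in the same wells by CellTiter-Glo luminescence after 30 min at room temperature.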

[8] = qHTS assay to identify small molecule agonists of the TGF-beta/Smad signaling pathway - cell viability counter screen (AID 1346829); note: top concentration of the series differs between compounds; nearly all actives have a fitted effect of over 45% in size
In short: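 After overnight seating at 37 C and 5% CO2, reporter cells got compounds for 5 hr and FRET substrate for 2 hr; cell viability then came from CellTiter-Glo luminescence.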

[9] = qHTS assay to identify small molecule agonists of the TGF-beta/Smad signaling pathway (AID 1346859; active = well fitted activation curve with a large enough effect in the signal ratio in the repeat runs, not every such curve was filed as active; the % refers to the signal ratio; note: series mostly up to about 77 µM)
In short: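 Stable Smad binding element-beta-lactamase HEK 293T cells; 5 hr compound exposure at 37 C under 5% CO2; 2 hr room-temperature substrate step; fluorescence excited at 405 nm, collected at 460 nm and 530 nm.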

[10] = molecular target: Thyrotropin-releasing hormone receptor (Homo sapiens) (UniProt P34981); assay: qHTS assay to identify small molecule antagonists of the thyrotropin-releasing hormone receptor (TRHR) signaling pathway (AID 1346877; active = well fitted inhibition curve with a large enough effect in the repeat runs, not every such curve was filed as active; note: series mostly up to about 51 µM)
Sequence of Thyrotropin-releasing hormone receptor (Homo sapiens) (P34981 whole entry, looked up): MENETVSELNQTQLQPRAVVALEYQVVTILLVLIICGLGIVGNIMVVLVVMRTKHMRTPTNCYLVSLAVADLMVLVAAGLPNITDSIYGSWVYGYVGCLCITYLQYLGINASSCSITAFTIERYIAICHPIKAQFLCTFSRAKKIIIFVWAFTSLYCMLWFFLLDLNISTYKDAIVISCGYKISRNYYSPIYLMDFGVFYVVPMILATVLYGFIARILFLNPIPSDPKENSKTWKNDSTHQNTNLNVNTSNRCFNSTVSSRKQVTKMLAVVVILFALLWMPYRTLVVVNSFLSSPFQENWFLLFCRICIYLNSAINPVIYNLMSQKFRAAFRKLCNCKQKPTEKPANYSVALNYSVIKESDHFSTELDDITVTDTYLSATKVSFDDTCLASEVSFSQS
In short: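 Calcium signal in dye-loaded TRHR/HEK293 cells; compounds added 5 min before TRH (1 nM final); fluorescence monitored 3 min at 1 s steps.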

[11] = molecular target: Thyrotropin-releasing hormone receptor (Homo sapiens) (UniProt P34981); assay: qHTS assay to identify small molecule agonists of the thyrotropin-releasing hormone receptor (TRHR) signaling pathway (AID 1346891; calls by dose curve;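 note: HEK293 cells expressing TRHR with calcium dye readout; series mostly up to about 58 µM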)
In short: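 In 1536-format, 1500 TRHR-Hek293 cells per well grew 18 h, took up calcium dye for 2 h at 37 °C, received compound, and were read kinetically; 15-point titrations, triplicates.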

[12] = Human pregnane X receptor (PXR) small molecule agonists, qHTS cell viability counter screen (AID 1346977); note: nearly all actives have a fitted effect of over 50% in size; note: potency is the fitted concentration of half-maximal effect
In short: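 Readout is CellTiter-Fluor fluorescence from PXR-Luc HepG2 cells. Plated cells rested 5hr, then were treated with compounds for 24hr at 37C and 5% CO2, with reagent present during the last hour.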

[13] = Caspase-3/7 induction in HepG2 cells by small molecules, qHTS assay (AID 1346978); note: nearly all actives have a fitted effect of over 15% in size; note: potency is the fitted concentration of half-maximal effect
In short: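 Wild-type HepG2 cells, 2,000/well, settled 5 hr at 37 C and 5% CO2, then compound-treated for 17 hr; caspase-3/7 activity read by luminescent Caspase-Glo 3/7 after 30 min at room temperature.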

[14] = Caspase-3/7 induction in CHO-K1 cells by small molecules, qHTS cell viability counter screen (AID 1346979); note: nearly all actives have a fitted effect of over 35% in size; note: potency is the fitted concentration of half-maximal effect
In short: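 To flag cytotoxic compounds, treated CHO-K1 wild-type cells were given CellTiter-Fluor at 16hr and read fluorescently after 1hr at 37C; the caspase-3/7 luminescence was measured in these same wells.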

[15] = Caspase-3/7 induction in CHO-K1 cells by small molecules, qHTS assay (AID 1346980); note: nearly all actives have a fitted effect of over 15% in size
In short: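 Wild-type CHO-K1 cells exposed to compounds for 17hr at 37 C, 5% CO2. Caspase-3/7 activity then measured by Caspase-Glo 3/7 luminescence after 30min at room temperature.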

[16] = molecular target: Nuclear receptor subfamily 1 group I member 2 (Homo sapiens) (UniProt O75469); assay: Human pregnane X receptor (PXR) small molecule agonists, qHTS assay (AID 1346982); note: nearly all actives have a fitted effect of over 35% in size; note: potency is the fitted concentration of half-maximal effect
Sequence of Nuclear receptor subfamily 1 group I member 2 (Homo sapiens) (O75469 whole entry, looked up): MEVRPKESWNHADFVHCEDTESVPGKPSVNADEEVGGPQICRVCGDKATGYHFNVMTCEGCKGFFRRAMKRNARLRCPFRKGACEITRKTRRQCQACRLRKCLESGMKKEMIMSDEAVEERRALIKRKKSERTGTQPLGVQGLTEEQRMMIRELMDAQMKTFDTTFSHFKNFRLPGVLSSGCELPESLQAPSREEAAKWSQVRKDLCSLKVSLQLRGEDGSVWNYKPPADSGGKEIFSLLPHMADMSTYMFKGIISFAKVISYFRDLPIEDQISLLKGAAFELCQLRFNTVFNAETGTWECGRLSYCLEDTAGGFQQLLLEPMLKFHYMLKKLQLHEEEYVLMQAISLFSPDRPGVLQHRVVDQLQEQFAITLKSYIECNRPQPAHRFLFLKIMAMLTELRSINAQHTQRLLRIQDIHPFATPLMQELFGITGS
In short: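 Tox21 qHTS; PXR-Luc HepG2; compounds pinned from DMSO; 24 hr, 37 C; ONE-Glo luciferase detection, 30 min room temperature.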

[17] = Caspase-3/7 induction in HepG2 cells by small molecules, qHTS cell viability counter screen (AID 1346981); note: series mostly up to about 92 µM; nearly all actives have a fitted effect of over 30% in size
In short: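 After a 5-hr attachment period at 37 C and 5% CO2, wild-type HepG2 cells received compounds in DMSO. Sixteen hours later CellTiter-Fluor was dispensed and the fluorescent signal quantified after a further hour.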

[18] = molecular target: Nuclear receptor subfamily 1 group I member 2 (Rattus norvegicus) (UniProt Q9R1A7); assay: Rat pregnane X receptor (rPXR) activation by small molecules, qHTS assay (AID 1346983); settings: rPXR luciferase reporter cells, One-Glo luminescence, 24 h; max activation: stronger effect = higher value; note: nearly all actives have a fitted effect of over 20% in size
Sequence of Nuclear receptor subfamily 1 group I member 2 (Rattus norvegicus) (Q9R1A7 whole entry, looked up): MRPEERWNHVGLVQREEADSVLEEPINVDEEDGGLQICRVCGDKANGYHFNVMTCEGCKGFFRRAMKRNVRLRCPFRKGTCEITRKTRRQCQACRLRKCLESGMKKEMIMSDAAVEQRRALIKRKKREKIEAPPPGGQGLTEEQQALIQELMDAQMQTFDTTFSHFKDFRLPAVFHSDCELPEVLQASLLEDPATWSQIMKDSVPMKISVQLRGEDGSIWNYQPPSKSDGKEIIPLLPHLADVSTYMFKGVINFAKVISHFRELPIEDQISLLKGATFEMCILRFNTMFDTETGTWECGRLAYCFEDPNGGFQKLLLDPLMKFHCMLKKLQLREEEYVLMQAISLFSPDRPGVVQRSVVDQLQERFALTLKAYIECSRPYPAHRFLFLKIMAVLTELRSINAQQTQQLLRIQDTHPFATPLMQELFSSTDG
In short: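 Cell-based rPXR activation assay: rPXR cells, 2,000 per well, rested 5hr at 37 C, then exposed to compounds in DMSO for 24 hr at 37 C. Luciferase activity read by One-Glo luminescence after 30 min at room temperature.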

[19] = molecular target: Nuclear receptor subfamily 1 group I member 2 (Homo sapiens) (UniProt O75469); assay: CYP3A4 induction through human pregnane X receptor (PXR) by small molecules, qHTS assay (AID 1346984); note: nearly all actives have a fitted effect of over 40% in size
In short: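 Cells (DPX-2; HepG2 with PXR element plus CYP3A4-promoter luciferase) settled 5hr, then were treated 24hr at 37C. A 3hr, 3uM-final Luciferin-IPA step preceded luminescence measurement with One-Glo.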

[20] = molecular target: Nuclear receptor subfamily 1 group I member 2 (Homo sapiens) (UniProt O75469); assay: Human pregnane X receptor (PXR) activation by small molecules, qHTS assay (AID 1346985); note: nearly all actives have a fitted effect of over 40% in size
In short: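 DPX-2 cells (HepG2 co-transfected with a PXR response element and a CYP3A4-promoter luciferase construct) were seeded at 2,000 per well, rested 5 hr at 37C, then exposed to DMSO-dissolved compounds for 24 hr. Activation was read as luciferase luminescence.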

| Compound | Potency [1] | Potency [2] | Potency [3] | Potency [4] | Potency [5] | Potency [6] | Potency [7] | Potency [8] | outcome [9] | Potency [10] | Potency [11] | Potency [12] | Potency [13] | Potency [14] | Potency [15] | Potency [16] | Potency [17] | max activation [18] | Potency [19] | Potency [20] |
| --- | --- | --- | --- | --- | --- | --- | --- | --- | --- | --- | --- | --- | --- | --- | --- | --- | --- | --- | --- | --- |
| CCCCC/C=C/C=C/C=O | inactive | inactive | inactive | inactive | inactive | inactive | inactive | inactive | inactive | inactive | inactive | inactive | inactive | inactive and 61.1 µM (active) | inactive | inactive and 61.1 µM (active) |  |  |  |  |
| CCCCC(CC)COP(=O)(OCC(CC)CCCC)OCC(CC)CCCC (configuration not stated) | inactive | inactive | inactive | inactive | inactive | inactive | inactive | inactive | inactive | inactive | inactive | inactive | inactive | inactive | inactive | inactive and 4.86 µM (active) | inactive |  |  |  |
| OC[C@H]1O[C@@H]2O[C@H]3[C@H](O)[C@@H](O)[C@@H](O[C@H]4[C@H](O)[C@@H](O)[C@@H](O[C@H]5[C@H](O)[C@@H](O)[C@@H](O[C@H]6[C@H](O)[C@@H](O)[C@@H](O[C@H]7[C@H](O)[C@@H](O)[C@@H](O[C@H]8[C@H](O)[C@@H](O)[C@@H](O[C@H]1[C@H](O)[C@H]2O)O[C@@H]8CO)O[C@@H]7CO)O[C@@H]6CO)O[C@@H]5CO)O[C@@H]4CO)O[C@@H]3CO | inactive | inactive | inactive | inactive | inactive | 24.4 µM (active) and inactive | inactive | inactive | inactive | inactive | inactive |  | inactive | inactive | inactive | inactive | inactive | -2.34% (inactive) | inactive | inactive |
| CCCCOCCOCCOCCO | inactive | inactive | inactive | inactive | inactive | inactive |  | inactive | inactive | inactive | inactive |  | inactive | inactive | inactive | inactive | inactive |  |  |  |
| COc1ccc(C(=O)CC(=O)c2ccc(C(C)(C)C)cc2)cc1 | inactive | inactive | inactive | inactive | inactive | inactive | inactive | inactive | inactive | inactive | inactive | inactive | inactive | inactive | inactive | 65.8 µM (active) and inactive | inactive | -2.2% (inactive) | inactive | inactive |
| CC(C)OC=O | inactive | inactive | inactive | inactive | inactive | inactive | inactive | inactive | inactive | inactive | inactive | inactive | inactive | inactive | inactive | inactive |  |  |  |  |
| Cc1cccc(C(=O)O)c1 | inactive | inactive | inactive | inactive | inactive | inactive | inactive | inactive | inactive |  |  | 14.1 µM (active) | 13.5 µM (active) and inactive | 3.4 µM (active) and inactive | inactive | 9.57 µM (active) and inactive |  |  |  |  |
